Where “and” joins values, the source holds several entries; their conditions need not be identical. Equal entries are not always repeated. This is part of a sample that, as a whole, favours compounds with a hit. Of some 83,000 tested, about 20% had one in any assay.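 A percent growth of 40 corresponds to 60% growth inhibition; 0 means no net growth; -100 means all cells died. Active threshold: below 10.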 A number with no mark means an inactive call. Calls of active or inactive are those of the source.
Experiments:
Test in all cases: NCI-60 one-dose screen, 48 h (100 = growth as untreated, 0 = no growth, -100 = all killed)
Conditions in all cases: 10 µM unless noted
[1] = system: HCT-15 colon
[2] = system: HT29 colon
[3] = system: SNB-75 CNS
[4] = system: SNB-19 CNS
[5] = system: U251 CNS
[6] = system: PC-3 prostate
[7] = system: SK-MEL-5 melanoma
[8] = system: UACC-62 melanoma
[9] = system: LOX IMVI melanoma
[10] = system: SK-MEL-28 melanoma

Structure (SMILES) | growth [1] | growth [2] | growth [3] | growth [4] | growth [5] | growth [6] | growth [7] | growth [8] | growth [9] | growth [10]
COc1ccc(C2=Nc3c(N)nc(N)nc3NC(c3ccc(Oc4nc(Nc5ccc(F)cc5)nc(N(C)C)n4)c(OC)c3)C2)cc1 (stereo not given) | 48.7% | 46.4% | 51% | 76.5% | 65.3% | 49.1% | 51.5% | 98.3% | 63.1% | 93.2%
C/C(=N/O)c1ccc(NC(=O)CSc2nnc(-c3ccc4nc(-c5ccc(Cl)cc5)[nH]c4c3)o2)cc1 | 99.1% | 93.2% | 55.8% | 20.8% | -58.8% (active) | 41% | 11% | 10.5% | -64.4% (active) | -61.5% (active)
CC(Nc1ncnc2ccc(-c3ccc4oc(N)nc4c3)cc12)c1ccccc1 (stereo not given) | 5.13% (active) | 29.5% | -82.8% (active) | 20.3% | -22.8% (active) | 34.4% | -75.3% (active) | 11.9% | -97.7% (active) | 17.4%
C#CCN(C)CCCOc1ccc(N(C)C(=O)c2cc(C(C)C)c(O)cc2O)cc1Cl | 4.84% (active) | 9.18% (active) | 26.2% | 22.1% | 11.4% | 20% | -94.4% (active) | -17.6% (active) | -89.2% (active) | 15.9%
CSc1ccc(OCc2nc3ccccc3n2-c2cccc(NS(C)(=O)=O)c2)cc1 | 115% and 93.4% | 109% and 110% | 79.6% and 68.9% | 102% and 85.6% | 104% and 76.9% | 80.5% and 93.4% | 98% and 104% | 86.1% and 100% | 88.9% | 119% and 99.1%
COc1ccc2[nH]cc(-c3cc4nc(-c5cn(C)c6ncc(Br)cc56)cc(N)n4n3)c2c1 | -70.5% (active) | -76.1% (active) | -56.9% (active) | -29.4% (active) | -76.1% (active) | -39.5% (active) | -88.3% (active) | -82.5% (active) | -97.9% (active) | -92.4% (active)
COc1ccc2c(c1)C(Sc1ccc(Cl)cc1)c1c(nc(N)c(C#N)c1N)O2 (stereo not given) | 58.9% | 75.2% | 36.9% | 65.1% | 51.9% | 20% | 36.5% | 64.3% | -2.6% (active) | 99.8%
CCCn1c(NC(=O)c2cccc(C(N)=O)c2)nc2cc(CN3CCCCC3)ccc21 | 77.9% | 87.1% | 133% | 113% | 116% | 77% | 88% | 113% | 96.5% | 112%
COc1ccc(N=Nc2c(N)nn3c(N)c(C#N)c(-c4ccccc4)nc23)cc1 | 70.8% | 60.9% | -15.8% (active) | 27.1% | 21% | 28.2% | 34.2% | 36.3% | 54.9% | 66.6%
COc1ccc2[nH]c(=O)c(CSc3ccccc3Nc3nccc(-c4ccc(C(F)(F)F)cc4)n3)cc2c1 | 12.9% | 4.71% (active) | -5.5% (active) | 33.7% | 22.5% | 3.44% (active) | 48.8% | 47.9% | 7.62% (active) | 51.4%
COc1ccc([C@H]2C(C(=O)c3ccc(Cl)cc3)C3(N[C@@H]2c2ccccc2)C(=O)Nc2ccccc23)cc1 (stereo not given in full) | 16.4% | 9.82% (active) | 35% | 42.2% | 36.5% | 36.9% | 26% | 9.8% (active) | 12.2% | 49.7%
O=C(c1ccc(Cl)cc1)C1[C@H](c2ccccc2Cl)[C@@H](c2ccccc2)NC12C(=O)Nc1ccccc12 (stereo not given in full) | -25.8% (active) | -71.7% (active) | -4.03% (active) | 7.09% (active) | -26.4% (active) | -3.66% (active) | -97.1% (active) | -73.3% (active) | -97.9% (active) | -57.3% (active)
CCCCNC(=S)Nc1ccc(OCc2nc3ccc(Cl)cc3[nH]2)cc1 | 14.5% | 28.4% | 26.4% | 53% | 23.7% | 35.4% | 42.5% | 29.9% | -29.8% (active) | 45.5%
Cc1ccc(Cl)cc1NC(=O)N/C(N)=N/c1nc2ccccc2s1 | -22.4% (active) | -69.5% (active) | -4.17% (active) | 12.5% | -43.8% (active) | 2.99% (active) | -56.9% (active) | -11.4% (active) | -83.3% (active) | 19.6%
Cc1ccc2c(c1)/C(=C/C(=O)c1cc3ccccc3oc1=O)C(=O)N2 | -20.4% (active) | 59.9% | 88.7% | 87.8% | 73.9% | 73.5% | 94.2% | 49.7% | 27.4% | 55.7%
COc1cc(C=O)ccc1OC(=O)c1cc(-c2ccc(C)cc2)n(-c2ccc(S(C)(=O)=O)cc2)n1 | 96.7% | 113% | 104% | 90.3% | 100% | 100% | 100% | 91.4% | 98.8% | 113%
Nc1nc(-c2ccccc2)c(N=Nc2ccc(Cl)cc2Cl)s1 | -86% (active) | -60.4% (active) | -36.5% (active) | -18.1% (active) | -10.7% (active) | -1.78% (active) | -99.2% (active) | -49.5% (active) | -99.5% (active) | -55.8% (active)
COc1ccc(NC(=O)CSc2nnc(-c3ccc(-c4nc5ccccc5[nH]4)cc3)o2)cc1 | 18.2% | 18% | 63.4% | -5.58% (active) | -68.2% (active) | 25.1% | 14% | 17.8% | -63.9% (active) | -72.3% (active)
N#CC1=C(c2cccs2)Nc2c(c(-c3ccccc3)nn2-c2ccccc2)C12C(=O)Nc1ccc(Br)cc12 (stereo not given) | -6.66% (active) | -32.8% (active) | -39.5% (active) | 7.99% (active) | -47.8% (active) | -3.33% (active) | 0.371% (active) | -52.3% (active) | -11.3% (active) | -69.6% (active)
O=C1/C(=C/C=C/c2ccco2)SC(=S)N1CC(=S)C1C=CS(=O)(=O)C1 (stereo not given) | 75.6% | 109% | 93.5% | 95.2% | 88.7% | 96.7% | 86.8% | 74.4% | 66.7% | 93.9%
CCC(=O)c1c2c(c3ccc4c5ccccc5ccc4n13)C(=O)c1ccccc1C2=O | 66.8% | 94.2% | 113% | 66.7% | 90.4% | 77.1% | -23.6% (active) | 54.9% | 50.1% | 76.4%
COc1ccc(-c2nc3ccccc3n2CC(=O)N=Nc2c(O)[nH]c3ccc(OC)cc23)cc1 | 43.7% | 0.298% (active) | 73% | 95.1% | 96.6% | 64.8% | 22.9% | 81.6% | 56.8% | 81.2%
CCN1C(=O)N(CC)C2NNC(Sc3c(C(=O)O)c4ccccc4n(CC(C)C)c3=O)=NC21 (stereo not given) | 7.04% (active) | -8.58% (active) | 34.4% | 17% | 10.7% | 29.9% | 2.31% (active) | 14.7% | 16.5% | 54.4%
Oc1cncc(-c2ccc3ncnc(N4CCc5cc(F)c(Cl)cc54)c3c2)c1 | 66.3% | 57.8% | 25.6% | 38.6% | 39.1% | 57.4% | 78.5% | 71.8% | 38.8% | 77.6%
COc1ccc(NC2=C(I)C(=O)C(C)=C(C)C2=O)cc1 | 64.3% | 101% | 86.3% | 81.2% | 25.9% | 10.2% | -44.6% (active) | 33.3% | 2.42% (active) | 52.6%
O=C(CSc1nnc(-c2ccc(-c3nc4ccc(Cl)cc4[nH]3)cc2)o1)Nc1ccc(Cl)cc1 | 8.62% (active) | 23.1% | 2.16% (active) | -8.15% (active) | -74.1% (active) | -24.1% (active) | 8.87% (active) | -44.8% (active) | -92.5% (active) | -73.6% (active)
